# The sample as a whole holds a higher share of the strongest signals than the screen did.
# Legend:
# Assay in all cases: glycan array binding signal (z-score within array); higher = stronger binding
# Conditions in all cases: glycan notation: IUPAC condensed, linker removed
# [1] = molecular target: Fuc(a1-2)Gal
# Outline: (§1)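 Columns mapping to the same glycan were averaged after glycan names were converted to IUPAC-condensed notation. The data come from 3228 arrays in the Consortium for Functional Glycomics database, limited to those with an available protein sequence. Binding is reported as a within-array Z-score averaged across arrays of one protein sequence and across linkers.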
# [2] = molecular target: Fuc(a1-2)Gal(b1-4)GlcNAc(b1-2)Man(a1-3)[Fuc(a1-2)Gal(b1-4)GlcNAc(b1-2)Man(a1-6)]Man(b1-4)GlcNAc(b1-4)[Fuc(a1-6)]GlcNAc
# Outline: as §1
# [3] = molecular target: Fuc(a1-2)Gal(b1-4)GlcNAc(b1-6)GalNAc
# Outline: as §1
# [4] = molecular target: Fuc(a1-2)Gal(b1-4)[Fuc(a1-3)]GlcNAc(b1-3)Gal(b1-4)[Fuc(a1-3)]GlcNAc(b1-3)Gal(b1-4)[Fuc(a1-3)]GlcNAc
# Outline: as §1
# [5] = molecular target: Fuc(a1-2)Gal6S(b1-3)GlcNAc6S
# Outline: as §1
# [6] = molecular target: Fuc(a1-2)[Gal(a1-3)]Gal(b1-3)GlcNAc
# Outline: as §1
# [7] = molecular target: Fuc(a1-2)[Gal(a1-3)]Gal(b1-4)GlcNAc
# Outline: as §1
# [8] = molecular target: Fuc(a1-2)[Gal(a1-3)]Gal(b1-4)GlcNAc(b1-2)Man(a1-3)[Fuc(a1-2)[Gal(a1-3)]Gal(b1-4)GlcNAc(b1-2)Man(a1-6)]Man(b1-4)GlcNAc(b1-4)[Fuc(a1-6)]GlcNAc
# Outline: as §1
# [9] = molecular target: Fuc(a1-2)[GalNAc(a1-3)]Gal(b1-4)GlcNAc(b1-2)Man(a1-3)[Fuc(a1-2)[GalNAc(a1-3)]Gal(b1-4)GlcNAc(b1-2)Man(a1-6)]Man(b1-4)GlcNAc(b1-4)GlcNAc
# Outline: as §1
# [10] = molecular target: Fuc(a1-3)[Gal(b1-4)]GlcNAc(b1-6)[Gal(b1-3)GlcNAc(b1-3)]Gal(b1-4)Glc
# Outline: as §1
# [11] = molecular target: Gal(a1-3)Gal(b1-4)GlcNAc(b1-2)Man(a1-3)[Gal(a1-3)Gal(b1-4)GlcNAc(b1-2)Man(a1-6)]Man(b1-4)GlcNAc(b1-4)GlcNAc
# Outline: as §1
# [12] = molecular target: Gal(a1-3)Gal(b1-4)GlcNAc(b1-3)GalNAc
# Outline: as §1
# [13] = molecular target: Gal(b1-2)Gal
# Outline: as §1
# [14] = molecular target: Gal(b1-3)Gal
# Outline: as §1
# [15] = molecular target: Gal(b1-3)GlcNAc
# Outline: as §1
# [16] = molecular target: Gal(b1-3)GlcNAc(b1-3)Gal(b1-4)GlcNAc
# Outline: as §1
# [17] = molecular target: Gal(b1-3)GlcNAc(b1-3)Gal(b1-4)GlcNAc(b1-3)Gal(b1-4)GlcNAc(b1-2)[Gal(b1-3)GlcNAc(b1-3)Gal(b1-4)GlcNAc(b1-3)Gal(b1-4)GlcNAc(b1-6)]Man(a1-6)[Gal(b1-3)GlcNAc(b1-3)Gal(b1-4)GlcNAc(b1-3)Gal(b1-4)GlcNAc(b1-2)Man(a1-3)]Man(b1-4)GlcNAc(b1-4)[Fuc(a1-6)]GlcNAc
# Outline: as §1
# [18] = molecular target: Gal(b1-3)[Fuc(a1-4)]GlcNAc
# Outline: as §1
# [19] = molecular target: Gal(b1-3)[Fuc(a1-4)]GlcNAc(b1-2)Man
# Outline: as §1
# [20] = molecular target: Gal(b1-3)[GlcNAc(b1-6)]GalNAc
# Outline: as §1
# [21] = molecular target: Gal(b1-4)GlcNAc
# Outline: as §1
# [22] = molecular target: Gal(b1-4)GlcNAc(b1-2)Man(a1-3)[GlcNAc(b1-4)][Gal(b1-4)GlcNAc(b1-2)Man(a1-6)]Man(b1-4)GlcNAc(b1-4)GlcNAc
# Outline: as §1
# [23] = molecular target: Gal(b1-4)GlcNAc(b1-2)[Gal(b1-4)GlcNAc(b1-4)]Man(a1-3)[Gal(b1-4)GlcNAc(b1-2)[Gal(b1-4)GlcNAc(b1-6)]Man(a1-6)]Man(b1-4)GlcNAc(b1-4)GlcNAc
# Outline: as §1
# [24] = molecular target: Gal(b1-4)GlcNAc(b1-3)Gal(b1-4)Glc
# Outline: as §1
# [25] = molecular target: Gal(b1-4)GlcNAc(b1-3)Gal(b1-4)GlcNAc(b1-3)[Gal(b1-4)GlcNAc(b1-3)Gal(b1-4)GlcNAc(b1-6)]GalNAc
# Outline: as §1
# [26] = molecular target: Gal(b1-4)GlcNAc(b1-3)GalNAc
# Outline: as §1
# [27] = molecular target: Gal3S(b1-3)GalNAc
# Outline: as §1
binder,measurement,setting,value
"Tp0751, 83732 (protein) MSYYHHHHHHLESTSLYKKAGFQHGHVPPRRIPPHDTFGALPTAALPSNARDTAAHPSDTADNTSGSSTTTDPRSHGNAPPAPVGGAAQTHTQPPVQTAMRIALWNRATHGEQGALQHLLAGLWIQTEISPNSGDIHPLLFFDREHAEITFSRASVQEIFLVDSAHTHRKTVSFLTRNTAISSIRRRLEVTFESHEVIHVRAVEDVARLKIGSTSMWDGQYTRYHAGPASAPSP",glycan array binding signal (z-score),[1],-0.265
same,glycan array binding signal (z-score),[2],1.64
same,glycan array binding signal (z-score),[3],-0.071
same,glycan array binding signal (z-score),[4],0.013
same,glycan array binding signal (z-score),[5],1.11
same,glycan array binding signal (z-score),[6],1.77
same,glycan array binding signal (z-score),[7],0.066
same,glycan array binding signal (z-score),[8],-0.276
same,glycan array binding signal (z-score),[9],0.638
same,glycan array binding signal (z-score),[10],0.413
same,glycan array binding signal (z-score),[11],0.262
same,glycan array binding signal (z-score),[12],-0.025
same,glycan array binding signal (z-score),[13],2.31
same,glycan array binding signal (z-score),[14],0.017
same,glycan array binding signal (z-score),[15],-0.323
same,glycan array binding signal (z-score),[16],-0.382
same,glycan array binding signal (z-score),[17],-0.07
same,glycan array binding signal (z-score),[18],-0.004
same,glycan array binding signal (z-score),[19],-0.163
same,glycan array binding signal (z-score),[20],-0.373
same,glycan array binding signal (z-score),[21],0.21
same,glycan array binding signal (z-score),[22],-0.493
same,glycan array binding signal (z-score),[23],0.31
same,glycan array binding signal (z-score),[24],-0.441
same,glycan array binding signal (z-score),[25],1.78
same,glycan array binding signal (z-score),[26],-0.427
same,glycan array binding signal (z-score),[27],3.13
